# Data taken from ChEMBL document CHEMBL4513149, “CO-ADD screening of MMV (CH) - MMV compounds” (2021).
# Measured potencies and affinities stand elsewhere.
# Test system: Klebsiella pneumoniae
# Details: Concentration 20 uM; ASSAY_TEST Inhibition of Bacterial Growth; detection method Absorption (OD600); MEDIA CAMHB; plate type 384well; NBS; CORNING #3640; time 18 hr
row,SMILES,Inhibition [%]
1,Clc1ccc(CCNc2cc(-c3ccccc3)nc3ncnn23)cc1,8.91
2,Cc1nn(C(=O)Nc2cccc(C(F)(F)F)c2)c(C)c1Sc1ncccn1,9.64
3,CC(C)n1nc(-c2cc3c(Cl)cccc3[nH]2)c2c(N)ncnc21,6.59
4,O=C(NCCc1c[nH]c2ccccc12)c1cc2ccccc2oc1=O,9.33
5,O=C(c1cc2ccccc2o1)N1CCN(Cc2ccc3c(c2)OCO3)CC1,9.23
6,C[C@H](c1ccc2c(c1)CCCC2)N(C)c1ncc2c(N)nc(N)nc2n1,18.37
7,COc1ccc(-c2nnc3ccc(-c4cccc(C(C)C)c4)cn23)cc1OC,-10.87
8,NC(=O)c1cc(-c2ccsc2)ccc1OCCOc1ccccc1,14.24
9,N#Cc1nc(-c2ccccc2)oc1S(=O)(=O)c1ccc(Cl)cc1,-0.86
10,CC1CCCCN1C(=O)NCCc1coc(-c2ccc(F)cc2)n1 (stereo unspecified),15.76
11,COc1cccn2c(C(=O)N3CCCCC3)c(C(F)(F)F)nc12,7.08
12,FC(F)(F)c1cc(NCCc2ccccc2)nc(-c2ccccn2)n1,-3.94
13,CCOc1ccccc1C(=O)Nc1cccc(-c2nc3ncccn3c2C)c1,11.04
14,CCOc1ccc2cc(-c3nn(CC4CCN(C)CC4)c4ncnc(N)c34)ccc2c1.Cl,14.21
15,O=C(NCc1cc(Cl)cc(Cl)c1)c1c(C(F)(F)F)nc2ccccn12,15.19
16,O=S(=O)(c1ccc(Cl)cc1)N1CCN(C(=S)NCc2ccco2)CC1,5.39
17,CC(C)C(Oc1cccc2ccccc12)C(=O)O (stereo unspecified),6.53
18,O=C(NC1CC1)c1ccc(N2CCOc3ccc(Cl)cc32)s1,15.81

row,SMILES,Inhibition [%]
1,COc1ccc(CN2CCOc3ccc(C(C)(O)CN(C)C)cc3C2)cc1C (stereo unspecified),16.19
2,CCC(NC(=O)c1ccccc1NC(=O)c1ccc(C)cc1)C(=O)OC (stereo unspecified),8.73
3,Cc1cc(Cl)c(S(=O)(=O)N2CCCC2)cc1OCC(=O)NC1CCCCC1,2.55
4,COc1ccc(Cl)cc1NC(=O)CN(C)C(=O)c1cnn(-c2ccccc2)n1,9.17
5,CCCCc1ccc(C(=O)Nc2nccc3ccccc23)nc1,7.3
6,Cc1cc(Nc2ccc(C(F)(F)F)cc2)n2ccnc2n1,6.21
7,CCCCc1ccc(NC(=O)Nc2ccc(O[C@H]3CCCC[C@@H]3N(C)c3ccccc3)c(F)c2)cc1,12.88
8,CN1CCC(c2cc(-c3ccncc3)c(-c3ccc(F)cc3)[nH]2)CC1,5.43
9,c1ccc2c(c1)CN(CC1CC1)CC1(CCN(Cc3c[nH]c4cnccc34)CC1)O2,8.97
10,CC(Oc1ccccc1)C(=O)Nc1nc(-c2ccccn2)cs1 (stereo unspecified),-2.79
11,Cc1noc(C)c1C(=O)N1CCCC(c2[nH]c3c(C)cccc3c2-c2ccncc2)C1 (stereo unspecified),18.77
12,COc1ccc(S(=O)(=O)Nc2ccc(CN3CCN(C(=O)c4cccc(C#N)c4)CC3)cc2)cc1,6.9
13,Nc1nccc2ccc(Oc3ccncc3)cc12,18.43
14,CC1=Nc2ccc(Cl)cc2C(O)(c2ccc(C)cc2)N1CCN1CCCCC1 (stereo unspecified),18.59
15,NCC(=O)N1CCn2c(nc(-c3ccccc3)c2Nc2ccc3c(c2)OCO3)C1,4.52
16,CCC(=O)Nc1ccccc1C(=O)Nc1ccccn1,11.13
17,O=C(NC1CCN(c2ccnc3ccccc23)C1)c1cccc(C(F)(F)F)c1 (stereo unspecified),12.02
18,CCc1nc2ccccc2n1CC(O)COc1cc(C)ccc1Cl (stereo unspecified),3.05
